Reference: PubChem BioAssay AID1240 (Sanford-Burnham Center for Chemical Genomics, 2008)
In all, about 50,000 compounds went through this assay and about 800 (1.6%) showed an effect of 50% or more. The list comes from a sample in which strong results are over-represented; it also holds similar structures and randomly drawn compounds.

target: Bcl-2-like protein 10 (Homo sapiens) (UniProt Q9HD36); assay: TR3 peptide-Bcl-B binding displacers, biochemical primary FP assay, phenotype converters (AID 1240); settings: GST-Bcl-B / FITC-TR3 peptide fluorescence polarization; stronger effect = higher value; compound at 3.75 mg/L;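 also: 0% = Bcl-B with tracer peptide and DMSO and 100% = tracer peptide lacking Bcl-B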
Sequence (Q9HD36 whole entry, looked up): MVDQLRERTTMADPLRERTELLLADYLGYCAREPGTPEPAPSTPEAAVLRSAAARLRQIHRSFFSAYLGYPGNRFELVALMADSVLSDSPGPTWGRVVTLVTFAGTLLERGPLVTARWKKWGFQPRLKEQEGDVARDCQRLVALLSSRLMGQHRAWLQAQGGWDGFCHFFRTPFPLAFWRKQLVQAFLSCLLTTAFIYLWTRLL

Q: Which displacement does the source give for `Cc1cccc(/C=C2/SC(=S)N(Cc3ccccc3)C2=O)c1` here?
A: 13.4%

Q: With `CCCC1=C(C(=O)OCC)C(c2ccc(CC)cc2)NC(=O)N1` (stereo unspecified) as the molecule, how does the displacement read?
A: -8.5%

Q: Which displacement does the source give for `CCOC(=O)c1cc(-c2ccc(C=C3C(=O)N(C)C(=O)N(C)C3=O)o2)ccc1Cl` here?
A: 111%

Q: Which displacement does the source give for `CCOC(=O)C1=C(C)NC(=O)NC1c1cc(OC)c(OC)c(OC)c1` (stereo unspecified) here?
A: 9.3%

Q: `COc1ccc(N(CC(=O)NC2CCCCC2)S(=O)(=O)c2ccccc2)cc1Cl` was tested. Which displacement did it give?
A: 7.2%

Q: With `COc1cc(OC)c(C=Nc2ccccc2C(=O)Nc2ccccc2)cc1Br` as the molecule, how does the displacement read?
A: -6%

Q: For `Cc1ccc(C(=O)N/C(=C/c2ccc(Br)cc2)C(=O)NN)cc1`, which displacement is on record?
A: -31.6%

Q: With `N/C(Cc1cccc2ccccc12)=N\OC(=O)c1cccs1` as the molecule, how does the displacement read?
A: 98.4%

Q: Which displacement does the source give for `CCCCOc1ccc(C=C2C(=O)N(C)C(=O)N(C)C2=O)cc1` here?
A: 8.8%

Q: `N#C/C(=C\c1ccc(-c2ccccc2)o1)C(=O)Nc1ccc(C#N)cc1` was tested. Which displacement did it give?
A: 168%

Q: For `COc1ccc(/C=C2/SC(=O)NC2=O)c(OC)c1`, which displacement is on record?
A: 4.9%

Q: Which displacement does the source give for `CCOC(=O)C1=C(C)N=c2s/c(=C\c3ccc(N(CC)CC)o3)c(=O)n2C1c1ccc(OC)c(OC)c1` (stereo unspecified) here?
A: -25%

Q: Which displacement does the source give for `CCN1C(=O)/C(=C\c2ccc(F)cc2)C(C(=O)OC)=C1C` here?
A: 34.2%

Q: `CCOc1cc(/C=C2/C(=O)ON=C2c2ccc(Cl)cc2)ccc1OC` was tested. Which displacement did it give?
A: 118%

Q: `CCCCCCC(=O)Nc1nnc(CC(C)C)s1` was tested. Which displacement did it give?
A: -12.9%

Q: For `Cc1[nH]c(=O)c(C(=O)/C=C/c2ccccc2Cl)c2c1CCCC2`, which displacement is on record?
A: 11%

Q: With `COc1cc(OC)cc(C(=O)Nc2cccc(-c3nc4ncccc4o3)c2C)c1` as the molecule, how does the displacement read?
A: 5.6%

Q: `Cc1ccnc(N2C(=O)c3ccc(C(=O)O)cc3C2=O)c1` was tested. Which displacement did it give?
A: 1.9%

Q: With `COc1ccc(OC)c(/C=C2/SC(=S)N(CNc3cccc(Cl)c3)C2=O)c1` as the molecule, how does the displacement read?
A: 57%

Q: For `N#C/C(=C/c1ccc(-c2cc(Cl)ccc2Cl)o1)C(=O)O`, which displacement is on record?
A: 2%

Q: Which displacement does the source give for `CCOC(=O)c1c(NC(=O)CC2Nc3ccccc3NC2=O)sc(C)c1C` (stereo unspecified) here?
A: -9.5%

Q: Which displacement does the source give for `CCCSc1nnc2n(-c3ccc(OC)cc3)c(=O)c3c4c(sc3n12)CCCC4` here?
A: 34.9%

Q: For `O=C(CSc1nc(-c2ccccc2)c(-c2ccccc2)o1)Nc1ccccc1`, which displacement is on record?
A: -4.2%

Q: `O=C1C2ON(c3ccccc3)C(c3ccccc3)C2C(=O)N1Cc1ccccc1` (stereo unspecified) was tested. Which displacement did it give?
A: 5.9%

Q: Which displacement does the source give for `COc1ccc(/C=C2/SC(=Nc3ccc(F)cc3)NC2=O)c(OC)c1` here?
A: 11.6%

Q: How did the displacement turn out when `Cc1cccc(N2C(=O)c3cccc4c(N5CCCCC5)ccc(c34)C2=O)c1` was run?
A: 15.5%

Q: With `COc1ccc(C(=O)Nc2sc(Cc3ccccc3)c(C)c2C(N)=O)cc1` as the molecule, how does the displacement read?
A: -16.5%

Q: For `Cc1nc2c(sc3nc(C)c(C)c(C)c32)c(=O)o1`, which displacement is on record?
A: 0%
